In the supplement of paper PMC7156485 one finds H1.0 immunofluorescence intensity data, which are given here for 39 compounds.

SMILES strings stand for the structures. Values without a mark were called inactive.
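Note: TDF is a line of transformed human dermal fibroblasts of mesenchymal origin.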

This assay concerns TDF. The assay is described as follows: H1.0 immunofluorescence intensity relative to DMSO (% of DMSO); higher = stronger H1.0 induction, active = 120 or more. The following applies: concentration: 10 µM; 24 h. The essentials: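 Compounds were applied at 10 µM for 24 h at 37 °C, in triplicate, to HCC1569 and TDF cells. The cells were then fixed and stained for H1.0, and nuclei were counterstained with DAPI. Nuclear H1.0 intensity or cell number is reported relative to the plate control as a percent, taking the median of replicates. Smoothing for positional effects was applied to HCC1569 values only.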
Turning to `CCC(CO)NC(=O)C1C=C2c3cccc4c3c(cn4C)CC2N(C)C1.O=C(O)C=CC(=O)O` (centres undefined) [Methysergide maleate], the H1.0 immunofluorescence intensity is 100.
Then `COc1cc2c3cc1Oc1c(OO)c(OC)cc4c1C(Cc1ccc(cc1)Oc1cc(ccc1O)CC3N(C)CC2)N(C)CC4.O=S(=O)(O)O` (centres undefined) [Oxyacanthine sulfate], with 186 (active).
For the compound `CNCCc1c[nH]c2ccc(O)cc12.O=C(O)C(=O)O` [N-omega-Methyl-5-hydroxytryptamine oxalate salt], the H1.0 immunofluorescence intensity is 91.
Then `CC1CC(C)C(=O)C(C(O)CC2CC(=O)NC(=O)C2)C1` (centres undefined) [Cycloheximide], with 110; and `CCN(C)C(=O)Oc1cccc([C@H](C)N(C)C)c1.O=C(O)C(O)C(O)C(=O)O`, with 106; and `CCCN(CCC)C1CCc2c(F)ccc(O)c2C1.Cl` (stereo not drawn) [S(-)-UH-301 hydrochloride], with 98.7.
Then `COc1cc(C(=O)OC2CC3CCC(C2)N3C)ccc1O` (centres undefined) [Fillalbin], with 98.2; and `OCC1CCCN2CCCCC12` (centres undefined) [Lupinine], with 96.3.
In the case of `C[N+]1(C)CCc2cc3c(cc2C1C1OC(=O)c2c1ccc1c2OCO1)OCO3.[Br-]` (single isomer, unassigned; (-)) [(-)-Bicuculline methbromide, 1(S), 9(R)] it was 94.2; in that of `CN1C2CCC1CC(OC(=O)C(CO)c1ccccc1)C2` (centres undefined) [Hyoscyamine], 97.8; in that of `COc1cc(C2c3cc4c(cc3C(O)C3COC(=O)C23)OCO4)cc(OC)c1OC` (centres undefined) [Picropodophyllin], 165 (active).
As to `CN1C2CCCC1CC(=O)C2.Cl`, the H1.0 immunofluorescence intensity is 108.
Then `CCCCCCCCCCCCCCC(Br)C(=O)O` (centres undefined) [2-bromohexadecanoic acid], with 91.6; and `COc1ccc2c(c1OC)C(=O)OC2C1c2cc3c(cc2CCN1C)OCO3` (centres undefined), with 90.5; and `C=CCN1CCC23c4c5ccc(O)c4OC2C(=O)CCC3(O)C1C5.Cl` (centres undefined) [Naloxone hydrochloride], with 97.1.
In the case of `NC(=S)NN=Cc1coc2ccccc2c1=O.[Cl][Cu][Cl]`, the H1.0 immunofluorescence intensity was 105.
Turning to `NCCN(CCN)N(O)N=O` [1,1-bis(2-aminoethyl)-2-hydroxy-3-oxotriazane], the H1.0 immunofluorescence intensity was 93.1.
For the compound `CN(C)C(=O)Oc1ccc[n+](C)c1.[Br-]` [Pyridostigmine bromide], the H1.0 immunofluorescence intensity was 96.8.
Regarding `Cl.N[C@@H](CCl)C(=O)O` [beta-Chloro-L-alanine hydrochloride], the H1.0 immunofluorescence intensity was 92.7.
`Cc1ccc(S(=O)(=O)NC(CCCCN)C(=O)CCl)cc1.Cl` [Na-p-Tosyl-L-lysine chloromethyl ketone hydrochloride]: the H1.0 immunofluorescence intensity is 95.7.
Regarding `CCCCc1ccc(C(=O)O)nc1` [Fusaric acid], the H1.0 immunofluorescence intensity was 90.2.
As for `Br.C=CCN1CCc2cccc3c2C1Cc1ccc(O)c(O)c1-3` (stereo not drawn) [R(-)-N-Allylnorapomorphine hydrobromide], the H1.0 immunofluorescence intensity was 104.
In the case of `Cc1cc(O)c2c(=O)c3c(O)cc(O)c4c5c(O)cc(O)c6c(=O)c7c(O)cc(C)c8c1c2c(c34)c(c78)c65` [Hypericin] it was 96.3; in that of `Cl.O=C(OC1CCN(CCCl)CC1)C(c1ccccc1)c1ccccc1` [4-Diphenylacetoxy-N-(2-chloroethyl)piperidine hydrochloride], 89.5.
In the case of `CC(N)C(=O)OC(C)(C)Cc1ccc(Cl)cc1.Cl` (centres undefined) [Alaproclate hydrochloride], the H1.0 immunofluorescence intensity is 88.2.
In the case of `CC1CCC2C(C)C3C(CC4C5CCC6CC(O)CCC6(C)C5CCC43C)N2C1` (centres undefined) [Demissidine] it was 102; in that of `Cl.O=C(N[C@H]1CN2CCC1CC2)c1c[nH]c2ccsc2c1=O`, 98.3; in that of `C#C[C@]1(O)CC[C@H]2[C@@H]3CC[C@H]4Cc5nc6nc7ccccc7n6cc5C[C@]4(C)[C@H]3CC[C@@]21C`, 99.
As to `CN1CC(C(=O)NC2(C)OC3(O)C4CCCN4C(=O)C(Cc4ccccc4)N3C2=O)CC2c3cccc4[nH]cc(c34)CC21.CS(=O)(=O)O` (centres undefined) [Dihydroergotamine mesylate], the H1.0 immunofluorescence intensity is 92.6.
In the case of `O=[N+]([O-])c1cc(O)c(O)c([N+](=O)[O-])c1` [3,5-Dinitrocatechol] it was 99.9; in that of `CCCN1CCCC(c2cccc(C#N)c2)C1.Cl` (stereo not drawn) [S(-)-DS 121 hydrochloride], 92.4.
For `CCC1(C2=NCCN2)Cc2ccccc2O1.Cl` (centres undefined) [Efaroxan hydrochloride], the H1.0 immunofluorescence intensity was 93.1.
In the case of `O=P1(NCCCl)OCCCN1CCCl` (centres undefined) [Ifosfamide] it was 97.2; in that of `CC(=O)OC1C2C(OC(=O)Cc3ccccc3)C(C)CC2(OC(C)=O)C(=O)C(C)=CC2C(CCC13CO3)C2(C)C` (centres undefined) [Euphorbiasteroid], 105.
Then `CN1CC(C(=O)NC2(C)OC3(O)C4CCCN4C(=O)C(Cc4ccccc4)N3C2=O)CC2c3cccc4[nH]cc(c34)CC21.CS(=O)(=O)O` (centres undefined) [Dihydroergotamine methanesulfonate], with 90.1.
Consider `Cl.Cl.Clc1ccc(N2CC3CCC(C2)N3)nn1`, for which the H1.0 immunofluorescence intensity was 90.8.
In the case of `C[N+]1(C)C2CCC1CC(OC(=O)C(CO)c1ccccc1)C2.[Br-]` (centres undefined) [Atropine methyl bromide] it was 91.2; in that of `O=C(O)C(=O)c1cn(Cc2ccccc2)c2ccc(-c3ccc(OC(F)(F)F)cc3)cc12`, 94.
Then `CCCCCC=CCC=CCC=CCC=CCCCC(=O)NCCO` [Anandamide (20:4, n-6)], with 99.2.
